Consider 20 compounds from PubChem BioAssay (NCATS).

Assay [1] addresses Glutathione peroxidase 1 (Homo sapiens) (UniProt P07203). Description: Primary qHTS Assay for Inhibitors of Recombinant Selenoprotein Glutathione Peroxidase 1 (GPX1) (AID 1845191). For activity, negative = inhibition: % is set by controls: 0 for no effect and ±100 for the full control effect. Note: nearly all actives have a fitted effect of over 65% in size. Note: potency is the fitted concentration of half-maximal effect. An outline of the steps: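 10 nM GPX1 + cpd, 30 min RT; start w/ 1 mM GSH, 0.5 mM cumene hydroperoxide, 0.5 mM NADPH, 100 nM GR, 0.01% BSA; buffer 50 mM Tris-HCl pH 7.5, 2 mM EDTA, 150 mM NaCl; Fl 340/450, 0 & 15 min.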

Assay [2] addresses Phospholipid hydroperoxide glutathione peroxidase GPX4 (Homo sapiens) (UniProt P36969). Description: Primary qHTS Assay for Inhibitors of Recombinant Selenoprotein Glutathione Peroxidase 4 (GPX4) (AID 1845192). For activity change, negative = inhibition: series mostly up to about 50 µM; % is set by controls: 0 for no effect and ±100 for the full control effect. Note: nearly all actives have a fitted effect of over 65% in size. Note: potency is the fitted concentration of half-maximal effect. A digest of the protocol:
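NADPH consumption, followed by fluorescence at 340/450 nm between 0 and 15 min, reports GPX4 activity via coupled glutathione reductase (100 nM). Enzyme 200 nM was pre-exposed to compound 30 min; 0.5 mM cumene hydroperoxide and 1 mM GSH served as substrates.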

For assay [3], the target named is Luciferin 4-monooxygenase (Photinus pyralis) (UniProt P08659). The experiment in a line: Primary firefly luciferase (FLuc) qHTS assay for identification of artifact compounds. (AID 1845220).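 For activity change, negative = inhibition: series mostly up to about 54 µM; plate controls were DMSO vehicle for no effect and no enzyme for full effect.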 Note: nearly all actives have a fitted effect of over 60% in size. Note: potency is the fitted concentration of half-maximal effect. An outline of the steps: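 Compounds sat 15 min at room temperature with 10 uM luciferin and 10 uM ATP (pH 7.6 Tris acetate). Firefly luciferase (10 nM final) was then added, and luminescence was read 5 min later. Data normalized to no-enzyme and DMSO controls were Hill-fitted.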

Assay [4] in a line: Primary fluorescence-based thiol-reactive (MSTI) qHTS assay for identification of artifact compounds. (AID 1845221).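 For activity change, negative = thiol reactive: series mostly up to about 54 µM; thiol-reactive compounds lower the probe fluorescence signal.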 Note: nearly all actives have a fitted effect of over 65% in size. Note: potency is the fitted concentration of half-maximal effect. A digest of the protocol: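 Reactivity toward the thiol probe MSTI (4 uM) is scored by fluorescence at Ex/Em 525/598 nm after 1 h at room temperature. Acetyl-MSTI and MSTI define the activity scale.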
Assay [5] deals with Nanoluciferase (engineered Oplophorus gracilirostris luciferase). Description: Primary Nanoluciferase (NLuc) qHTS assay for identification of artifact compounds. (AID 1845222).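 Note: series mostly up to about 54 µM; 0% = DMSO and -100% = no enzyme.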 An outline of the steps:
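Luminescence from secreted NLuc (filtered, 1:55-diluted S16 cell medium) read 5 min after Nano-Glo substrate; compounds preincubated 15 min, RT. Hill fits of inhibition normalized to DMSO and no-enzyme.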

Assay [6] can be described thus: Primary redox qHTS assay for identification of artifact compounds. (AID 1845223).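 Note: 0% = DMSO and 100% = reference compound.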 A digest of the protocol:
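Amplex Red (25 uM) and HRP (250 mU/mL) in HBSS, with compounds for 15 min, then 250 uM DTT for 30 min, room temperature, dark. Fluorescence 525/598 nm read; normalized to DMSO and 10 uM DA3003; Hill fit.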

Unmarked numbers belong to inactive results. Records with an inconclusive call do not appear. Calls of active or inactive are those of the source. Calls come from the whole dose curve; as a rule, active = well fitted curve in the direction sought with a large enough effect; inconclusive = small, poorly fitted or top-dose-only effect, or another doubt; inactive = no such curve, though single readings can be large; an effect the other way counts as inactive or inconclusive. Where a SMILES comes first, the peptide text is derived from it. The star is where a group is joined. AMC = Cc1cc(=O)oc2cc(N*)ccc12; Cbz = O=C(OCc1ccccc1)*; CH2F = FC*

Chain of Phospholipid hydroperoxide glutathione peroxidase GPX4 (Homo sapiens) (P36969 whole entry, looked up): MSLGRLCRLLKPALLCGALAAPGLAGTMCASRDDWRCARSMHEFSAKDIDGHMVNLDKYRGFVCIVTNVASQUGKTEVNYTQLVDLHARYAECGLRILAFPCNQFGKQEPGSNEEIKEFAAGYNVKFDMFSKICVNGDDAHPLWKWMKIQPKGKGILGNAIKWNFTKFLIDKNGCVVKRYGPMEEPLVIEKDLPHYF
Chain of Glutathione peroxidase 1 (Homo sapiens) (P07203 whole entry, looked up): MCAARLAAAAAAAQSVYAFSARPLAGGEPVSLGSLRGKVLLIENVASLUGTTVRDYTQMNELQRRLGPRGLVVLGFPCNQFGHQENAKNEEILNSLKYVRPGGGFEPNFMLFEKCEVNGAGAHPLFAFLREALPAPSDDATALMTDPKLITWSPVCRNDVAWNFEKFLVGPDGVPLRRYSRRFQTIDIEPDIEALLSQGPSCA

Take `O=C(O)c1ccncc1Nc1nn(CCN2CCC(F)(F)CC2)c2ccc(F)cc12`: the Potency result in assay [1], in assay [2], in assay [3], in assay [5] and in assay [6] was “inactive” each time. The Potency in assay [4] was 1.34 µM (active).

`CC1=C2CC(=O)C(C)CC/C=C(\C)CC2OC1=O` (stereo not given): the Potency result in assay [1], in assay [2], in assay [3], in assay [4], in assay [5] and in assay [6] was “inactive” throughout.

Regarding `O=C(N[C@@H]1CC[C@@H](c2cccc(F)c2F)CN(CC(F)(F)F)C1=O)N1CCC(n2c(=O)[nH]c3ncccc32)CC1`, the Potency result in assay [1], in assay [2], in assay [3], in assay [4], in assay [5] and in assay [6] was “inactive” in each case.

Take `Cc1cc(=O)oc2cc(NC(=O)[C@H](CCC(=O)O)NC(=O)[C@H](CC(C)C)NC(=O)[C@H](CC(C)C)NC(=O)OCc3ccccc3)ccc12` (Cbz-Leu-Leu-Glu-{AMC}): the Potency in assay [1] and in assay [2] was 22.7 µM (active) in each case. In addition, the Potency entry in assay [3], in assay [4], in assay [5] and in assay [6] was “inactive” in each case.

Consider `Cc1ccc(-c2c(-c3nn(C)c4ncnc(N5CCC(N6CCCCC6)C5)c34)cnn2C)cc1` (stereo not given), for which the Potency entry in assay [1], in assay [2], in assay [3], in assay [4], in assay [5] and in assay [6] was “inactive” each time.

With `O=C(/C=C/c1ccc(O)cc1)OC[C@H]1O[C@@H](O/C(=C\c2ccccc2)C(=O)O)[C@H](O)[C@@H](O)[C@@H]1O`, the Potency entry in assay [1], in assay [2], in assay [3], in assay [4], in assay [5] and in assay [6] was “inactive” in each case.

As to `CC1(C)CC=C(C#Cc2ccccc2)c2cc(/C=C/c3ccc(C(=O)O)cc3)ccc21`, the Potency entry in assay [1], in assay [2], in assay [4], in assay [5] and in assay [6] was “inactive” throughout. In addition, the Potency in assay [3] was 10.7 µM (active).

For the compound `CCCN(CCN1CCN(c2ccccc2OC)CC1)C1CCc2ncsc2C1` (stereo not given), the Potency result in assay [1], in assay [2], in assay [3], in assay [4], in assay [5] and in assay [6] was “inactive” throughout.

Take `Cc1cn(-c2cc(NC(=O)c3ccc(C)c(Nc4nccc(-c5cnccn5)n4)c3)cc(C(F)(F)F)c2)cn1`: the Potency result in assay [1], in assay [2], in assay [3], in assay [4], in assay [5] and in assay [6] was “inactive” each time.

Regarding `CSCC[C@H](NC(=O)[C@H](CO)NC(=O)[C@H](CCC(=O)O)NC(C)=O)C(=O)N[C@H](C=O)CC(=O)O` (Ac-ESMD-aldehyde), the Potency entry in assay [1] and in assay [2] was “inactive” in each case. Further, the activity change, negative = inhibition in assay [3] was -5.86% [at 11.6 µM]. Moreover, the activity change, negative = thiol reactive in assay [4] is 10.4% [at 11.5 µM]. Moreover, the activity, negative = inhibition in assay [5] was 3.03% [at 11.6 µM]. Also, the redox activity (% of DA3003) in assay [6] was -1.61% [at 11.5 µM].

Turning to `O=C(/C=C/c1ccc(O)cc1)OC[C@@]1(O)C=C[C@@H]2C(C(=O)O)=CO[C@@H](O[C@@H]3O[C@H](CO)[C@@H](O)[C@H](O)[C@H]3O)[C@@H]21`, the Potency entry in assay [1], in assay [2], in assay [3], in assay [5] and in assay [6] was “inactive” in each case. Also, the Potency in assay [4] was 5.19 µM (active).

As to `C=C1C(OC(C)=O)C(=O)C2C(C)(C)C(O)CCC2(C)C1CC(OC(C)=O)/C(C)=C/COC(C)=O` (stereo not given), the Potency result in assay [1], in assay [2], in assay [3], in assay [4], in assay [5] and in assay [6] was “inactive” in each case.

For `C=C1C(=O)O[C@@H]2CC(C)=C([C@@H](C)CCCOC(C)=O)[C@@H](O)[C@H]12`, the Potency result in assay [1], in assay [2], in assay [3], in assay [5] and in assay [6] was “inactive” in each case. Also, in assay [4], the Potency was 16.5 µM (active).

Turning to `CC1CCCCCCCc2cc(O)cc(O)c2C(=O)O1` (stereo not given), the Potency entry in assay [1], in assay [2], in assay [3], in assay [5] and in assay [6] was “inactive” in each case. Also, the Potency in assay [4] is 26.7 µM (active).

Regarding `COc1ccc(C2OCC3C(c4cc(OC)c5c(c4)OCO5)OCC23)cc1OC` (stereo not given), the Potency result in assay [1], in assay [2], in assay [3], in assay [4], in assay [5] and in assay [6] was “inactive” each time.

Consider `COC(=O)CC[C@H](NC(=O)[C@H](CC(C)C)NC(=O)OCc1ccccc1)C(=O)N[C@@H](Cc1cnc[nH]1)C(=O)N[C@@H](CC(=O)OC)C(=O)CF` (Cbz-LE(OMe)HD(OMe)-CH2F), for which the Potency entry in assay [1] and in assay [2] was “inactive” each time. The activity change, negative = inhibition in assay [3] was 1.89% [at 11.6 µM]. The activity change, negative = thiol reactive in assay [4] is 12.6% [at 11.5 µM]. Further, the activity, negative = inhibition in assay [5] was 2.59% [at 11.6 µM]. Further, the redox activity (% of DA3003) in assay [6] was -3.22% [at 11.5 µM].

With `C=C1C(OC(C)=O)CCC2(C)CC3(O)OC(=O)C(C)=C3CC12` (stereo not given), the Potency entry in assay [1], in assay [2], in assay [3], in assay [4], in assay [5] and in assay [6] was “inactive” throughout.

As for `CC(NC(=O)[C@H](Cc1ccccc1)NC(=O)OCc1ccccc1)C(=O)CF` (stereo not given in full), the Potency entry in assay [1], in assay [2], in assay [3], in assay [4], in assay [5] and in assay [6] was “inactive” throughout.

In the case of `NC(=O)[C@@H]1CC[C@H](c2ccc(OCc3ccccc3F)cc2)N1`, the Potency entry in assay [1], in assay [2], in assay [4], in assay [5] and in assay [6] was “inactive” in each case. The Potency in assay [3] is 10.7 µM (active).

In the case of `CN[C@H](CNC(=O)N1CCC[C@@H]([C@@H](OCCNC(=O)OC)c2cccc(Cl)c2)C1)C[C@H]1CCCOC1`, the Potency entry in assay [1], in assay [2], in assay [3], in assay [4], in assay [5] and in assay [6] was “inactive” in each case.
